Inconclusive results are not listed. The list shows a part of the results. Activity calls are given as the source filed them. Unless noted, calls come from the whole dose curve; as a rule, active = well fitted curve in the direction sought with a large enough effect; inconclusive = small, poorly fitted or top-dose-only effect, or another doubt; inactive = no such curve, though single readings can be large; an effect the other way counts as inactive or inconclusive.

Assay [1] is described as follows: qHTS for differential inhibitors of proliferation of Plasmodium falciparum line HB3 (AID 1886).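 Note: parasites grown with compound for 72 h before SYBR Green readout.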 Note: potency is the fitted concentration of half-maximal effect. As to conditions: Potency: Plasmodium falciparum HB3 proliferation inhibition.
Assay [2] is described as follows: qHTS Assay for Modulators of Human Peripheral Myelin Protein 22 (PMP22) Expression/Activity (AID 1967; active = well fitted curve in the direction sought with a large enough effect in the signal ratio; the % refers to the signal ratio). In outline:
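MSC80 mouse Schwann cells stably carrying Pmp22 promoter–green click beetle luciferase plus EF-alpha–red luciferase control were dosed for 24h at 37 °C. Dual-colour luminescence was filter-overlap corrected; %Activity came from green/red ratio versus untreated cells.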

For assay [3], the target named is Ferritin light chain (Equus caballus) (UniProt P02791). In words: qHTS Validation Assay for Identification of Novel General Anesthetics (AID 2323). Note: series mostly up to about 77 µM. In outline:
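Competitive displacement of profluorescent 1-aminoanthracene (1-AMA, 50% saturated solution in PBS) from 10 uM horse-spleen apoferritin. Compounds incubated 10 min at room temperature; fluorescence read at 380 nm excitation/535 nm emission, normalized to free 1-AMA and complex, fitted with four-parameter Hill equation.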

The target in assay [4] is ATP-dependent DNA helicase Q1 (Homo sapiens) (UniProt P46063). In words: qHTS Validation Assay for Inhibitors of RecQ-Like Dna Helicase 1 (RECQ1) (AID 2353). In outline: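 50 nM RECQ1T1 preincubated 15 min with compound in Tris pH 8.0 buffer with MgCl2, DTT, Tween-20 and 2.5 ug/ml poly(dI-dC); started with 200 nM TAMRA/BHQ-2 forked duplex and 2 mM ATP. Unwinding read as fluorescence (525/598 nm), two reads 2 h apart.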

A short description of assay [5]: High Content Imaging Cell-Based qHTS for Inhibitors of the mTORC1 Signaling Pathway in MEF (Tsc2-/-, p53-/-) Cells (AID 2666). In outline: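 Phospho-rpS6 (Ser235/236) immunofluorescence, normalized and scored as % positive cells using rapamycin and DMSO controls, was read in empty-vector Tsc2-/-, p53-/- MEFs after 24 h compound exposure at 37 C; propidium iodide counted cells.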

Assay [6] is described as follows: High Content Imaging Cell-Based qHTS for Inhibitors of the mTORC1 Signaling Pathway in MEF Cells (AID 2667). Note: potency is the fitted concentration of half-maximal effect. A digest of the protocol: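 WT MEFs (Tsc2-/-, p53-/- re-expressing Tsc2), in DMEM + 10% FBS, were treated with compound for 24 h at 37 C. Cells were then fixed and stained for phospho-rpS6 Ser235/236 with propidium iodide as cell count. Values are % positive cells, with thresholds set against rapamycin-treated cells.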

Assay [7] is described as follows: Validation screen for inhibitors of Lassa infection (AID 463096; calls by dose curve; note: potency is the fitted concentration of half-maximal effect).
Assay [8] in a line: Validation screen for small molecules that induce DNA re-replication in MCF 10A normal breast cells (AID 463097). Note: nearly all actives have a fitted effect of over 60% in size. Note: potency is the fitted concentration of half-maximal effect. In outline: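 Readout: Hoechst nuclear fluorescence intensity, 405 ex / 500-530 em, by scanning plate imager; re-replication scored as increase in nuclei with elevated DNA content. Cells exposed to compound 48 hr, 37 C, 5% CO2 beforehand.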
In assay [9] the target is Ubiquitin carboxyl-terminal hydrolase 2 (Homo sapiens) (UniProt O75604). In words: qHTS Validation Assay for Inhibitors of Ubiquitin-specific Protease USP2a Using CHOP2 as the Reporter (AID 463106). A digest of the protocol: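 USP2 core (10 nM final) was preincubated with compound 30 min at RT in pH 8.0 Tris/CaCl2/beta-ME/CHAPS buffer. Ub-CHOP2 and reporter substrate (25 nM final each) were then added, with fluorescence (Ex 485/Em 531) read after 60 min. Data were normalized to NEM full inhibition and fitted to concentration-response curves.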

In assay [10] the target is DNA polymerase III PolC-type (Bacillus subtilis (strain 168)) (UniProt P13267). In words: qHTS Validation Assay for the Inhibitors of DNA Replication in Gram-Positive Bacteria (AID 485295).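 Note: PicoGreen fluorescence of double-stranded DNA made on primed circular M13 template; series mostly up to about 57 µM.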 A digest of the protocol: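 Reconstituted B. subtilis holoenzyme (Pol III, beta clamp, SSB, primase) was preincubated with compound at room temperature, then given single-stranded circular M13Gori plus dNTPs and NTPs. EDTA-containing PicoGreen stopped the reaction, and dsDNA product was read by fluorescence.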

Assay [11] is described as follows: qHTS Validation Assay to Find Inhibitors of Chronic Active B-Cell Receptor Signaling (AID 485345; active = well fitted curve in the direction sought with a large enough effect in the main read-out, with a control signal flat, not every such curve was filed as active). A digest of the protocol:
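TMD8 ABC-DLBCL cells stably carrying doxycycline-inducible IkappaBalpha–green luciferase fusion plus unfused red luciferase; compounds 46 uM to 3 nM, 4 h at 37C with doxycycline. Corrected green/red luminescence ratio normalized to 10 uM MG-132 and basal cell wells; curves fitted.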

Assay [12] concerns the target Beta-2 adrenergic receptor (Homo sapiens) (UniProt P07550). In words: qHTS validation assay of beta-arrestin-biased ligands of beta2-adrenergic receptor (AID 485366). A digest of the protocol:
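Luminescence from a tTA-responsive luciferase, induced when recombinant beta-arrestin is recruited to recombinant beta2-AR, served as the agonism signal. Cells were exposed to compound for 18 hr at 37 degrees C; titrations spanned up to 46 microM.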

Assay [13] concerns the target ATP-dependent 6-phosphofructokinase (Trypanosoma brucei brucei) (UniProt O15648). In words: qHTS Validation Assay to Find Inhibitors of T. brucei phosphofructokinase (AID 485368). In outline: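 Activity was normalized between 1x (1.25 nM) PFK wells as no inhibition and enzyme-free wells as full inhibition, from luminescence after ADP-Glo detection of ADP made from 0.5 mM F6P and 0.1 mM ATP over 45 min.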

Assay [14] is described as follows: Cytometric Cell-Based qHTS for Inhibitors of the mTORC1 Signaling Pathway in MEF (Tsc2-/-, p53-/-) Cells (AID 2660).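 Note: percent of cells above a phospho-rpS6 to PI ratio cutoff in each well; series mostly up to about 38 µM.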 In outline: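 Percent of cells positive for normalized phospho-S6 staining is reported, with the cutoff set from rapamycin (7.5 nM) versus DMSO wells. Tsc2-/-, p53-/- MEFs received compound for 24 hrs.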
Assay [15] can be described thus: Cytometry Cell-Based qHTS for Inhibitors of the mTORC1 Signaling Pathway in MEF cells (AID 2668).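 Note: Tsc2-/- p53-/- mouse embryonic fibroblasts stably re-expressing wild-type Tsc2; percent cells positive for phospho-rpS6 Ser235/236 relative to propidium iodide stain; series mostly up to about 38 µM.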 In outline:
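WT MEFs (Tsc2-/-, p53-/- stably re-expressing WT Tsc2) in DMEM + 10% FBS received compounds 24 hrs after plating, for 24 hrs at 37 degree Celsius. Fixed cells stained with Alexa-488 anti-phospho-rpS6 Ser235/236 and propidium iodide; laser-scanning cytometry read-out.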

Assay [16] deals with RecQ-like DNA helicase BLM (Homo sapiens) (UniProt P54132). Briefly: qHTS Validation Assay for Inhibitors of Bloom's syndrome helicase (BLM) (AID 2364). In outline: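 50 nM BLM preincubated 15 min at room temperature with compound in pH 8.0 Tris buffer containing 2.5 ug/ml poly(dI-dC); started with 200 nM TAMRA/BHQ-2 forked duplex and 2 mM ATP (final). Unwinding read as TAMRA fluorescence increase, two reads 2 h apart.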

For assay [17], the target named is Tumor susceptibility gene 101 protein (Homo sapiens) (UniProt Q99816). In words: qHTS Validation Assay for Iinhibitors of HIV-1 Budding by Blocking the Interaction of PTAP/TSG101 (AID 485342; calls by dose curve). In outline: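 Tsg101 binding domain (10 uM final) in pH 7.5 HEPES/NaCl/Tween 20/EDTA/TCEP buffer was mixed with pin-transferred compounds, then FITC-labeled PTAP peptide (50 nM final) was added; after 20 min at r.t., fluorescence polarization was read.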

The target in assay [18] is Endonuclease 4 (Escherichia coli (strain K12)) (UniProt P0A6C1). Briefly: Counterscreen for APE1 Inhibitors: qHTS Assay for Inhibitors of Endonuclease IV (AID 2565). In outline:
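E. coli EndoIV at 2 nM final, preincubated 15 min at room temperature with compound, then 50 nM TAMRA/BHQ-2 THF abasic-site duplex added. Buffer: 50 mM Tris-HCl pH 7.5, 50 mM NaCl, 2 mM MgCl2, 1 mM DTT, 0.01% Tween-20. Kinetic fluorescence increase, third minus first read.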

Sequence of ATP-dependent 6-phosphofructokinase (Trypanosoma brucei brucei) (O15648 whole entry, looked up): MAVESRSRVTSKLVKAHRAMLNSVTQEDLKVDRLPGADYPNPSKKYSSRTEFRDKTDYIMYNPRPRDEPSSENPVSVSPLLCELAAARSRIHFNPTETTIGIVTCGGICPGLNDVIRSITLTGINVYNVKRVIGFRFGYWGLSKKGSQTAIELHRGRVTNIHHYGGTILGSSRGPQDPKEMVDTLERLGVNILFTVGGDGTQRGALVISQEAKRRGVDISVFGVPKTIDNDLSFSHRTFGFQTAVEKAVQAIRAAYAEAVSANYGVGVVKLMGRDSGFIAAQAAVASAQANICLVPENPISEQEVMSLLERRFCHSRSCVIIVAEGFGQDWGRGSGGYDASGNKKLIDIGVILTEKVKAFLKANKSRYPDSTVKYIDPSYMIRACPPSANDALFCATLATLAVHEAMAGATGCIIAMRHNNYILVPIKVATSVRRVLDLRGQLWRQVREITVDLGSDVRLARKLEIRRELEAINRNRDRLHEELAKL
Sequence of DNA polymerase III PolC-type (Bacillus subtilis (strain 168)) (P13267 whole entry, looked up): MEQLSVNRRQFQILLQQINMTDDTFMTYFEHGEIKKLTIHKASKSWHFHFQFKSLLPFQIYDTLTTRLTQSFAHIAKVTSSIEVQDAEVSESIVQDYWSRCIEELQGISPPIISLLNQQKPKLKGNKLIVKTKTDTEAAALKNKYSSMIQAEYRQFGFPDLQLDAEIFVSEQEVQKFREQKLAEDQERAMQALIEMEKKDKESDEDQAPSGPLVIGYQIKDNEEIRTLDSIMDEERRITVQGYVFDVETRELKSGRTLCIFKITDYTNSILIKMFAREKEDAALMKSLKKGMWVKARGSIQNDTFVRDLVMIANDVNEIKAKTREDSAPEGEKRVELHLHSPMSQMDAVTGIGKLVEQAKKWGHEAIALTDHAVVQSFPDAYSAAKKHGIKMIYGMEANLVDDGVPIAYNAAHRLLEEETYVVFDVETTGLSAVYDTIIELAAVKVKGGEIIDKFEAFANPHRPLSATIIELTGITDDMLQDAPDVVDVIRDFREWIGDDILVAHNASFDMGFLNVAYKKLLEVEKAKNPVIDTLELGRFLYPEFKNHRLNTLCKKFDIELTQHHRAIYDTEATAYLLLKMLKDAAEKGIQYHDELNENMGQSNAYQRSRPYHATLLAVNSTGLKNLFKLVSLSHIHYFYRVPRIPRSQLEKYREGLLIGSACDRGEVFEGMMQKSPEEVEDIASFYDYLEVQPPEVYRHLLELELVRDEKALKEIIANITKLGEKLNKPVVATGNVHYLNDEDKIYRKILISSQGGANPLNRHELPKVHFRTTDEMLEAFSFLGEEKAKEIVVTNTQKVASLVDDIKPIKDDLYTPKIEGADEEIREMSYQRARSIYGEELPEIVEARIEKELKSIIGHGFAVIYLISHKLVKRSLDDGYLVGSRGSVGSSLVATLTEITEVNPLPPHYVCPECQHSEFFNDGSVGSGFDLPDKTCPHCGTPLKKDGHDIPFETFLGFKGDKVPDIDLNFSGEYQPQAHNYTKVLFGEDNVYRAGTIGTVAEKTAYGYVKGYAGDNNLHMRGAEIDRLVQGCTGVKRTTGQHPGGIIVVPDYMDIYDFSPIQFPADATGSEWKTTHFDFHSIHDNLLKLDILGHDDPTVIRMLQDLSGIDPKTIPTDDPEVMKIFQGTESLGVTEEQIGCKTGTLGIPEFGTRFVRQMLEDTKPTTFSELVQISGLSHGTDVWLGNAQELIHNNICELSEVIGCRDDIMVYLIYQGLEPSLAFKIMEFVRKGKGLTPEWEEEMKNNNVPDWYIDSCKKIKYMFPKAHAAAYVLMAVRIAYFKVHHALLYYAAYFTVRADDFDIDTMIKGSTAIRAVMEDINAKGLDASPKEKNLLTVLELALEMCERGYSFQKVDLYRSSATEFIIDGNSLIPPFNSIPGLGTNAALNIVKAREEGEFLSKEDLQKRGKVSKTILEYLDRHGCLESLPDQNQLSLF
Sequence of Ubiquitin carboxyl-terminal hydrolase 2 (Homo sapiens) (O75604 whole entry, looked up): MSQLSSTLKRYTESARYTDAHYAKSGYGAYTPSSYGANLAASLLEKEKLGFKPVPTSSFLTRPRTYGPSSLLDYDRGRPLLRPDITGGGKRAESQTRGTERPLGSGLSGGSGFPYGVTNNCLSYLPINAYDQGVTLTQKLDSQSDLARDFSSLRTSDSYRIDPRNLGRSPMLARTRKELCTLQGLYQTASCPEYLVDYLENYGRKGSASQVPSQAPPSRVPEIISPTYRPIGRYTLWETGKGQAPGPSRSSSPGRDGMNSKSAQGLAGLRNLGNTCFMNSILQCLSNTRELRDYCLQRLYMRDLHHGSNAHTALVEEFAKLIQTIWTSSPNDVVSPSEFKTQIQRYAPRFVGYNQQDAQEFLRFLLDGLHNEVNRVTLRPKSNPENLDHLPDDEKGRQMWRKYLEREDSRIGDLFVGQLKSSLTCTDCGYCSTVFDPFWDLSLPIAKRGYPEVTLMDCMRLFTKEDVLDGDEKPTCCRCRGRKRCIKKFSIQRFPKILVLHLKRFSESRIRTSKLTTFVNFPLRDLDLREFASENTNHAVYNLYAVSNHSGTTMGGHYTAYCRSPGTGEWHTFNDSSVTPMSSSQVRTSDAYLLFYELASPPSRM
Sequence of Beta-2 adrenergic receptor (Homo sapiens) (P07550 whole entry, looked up): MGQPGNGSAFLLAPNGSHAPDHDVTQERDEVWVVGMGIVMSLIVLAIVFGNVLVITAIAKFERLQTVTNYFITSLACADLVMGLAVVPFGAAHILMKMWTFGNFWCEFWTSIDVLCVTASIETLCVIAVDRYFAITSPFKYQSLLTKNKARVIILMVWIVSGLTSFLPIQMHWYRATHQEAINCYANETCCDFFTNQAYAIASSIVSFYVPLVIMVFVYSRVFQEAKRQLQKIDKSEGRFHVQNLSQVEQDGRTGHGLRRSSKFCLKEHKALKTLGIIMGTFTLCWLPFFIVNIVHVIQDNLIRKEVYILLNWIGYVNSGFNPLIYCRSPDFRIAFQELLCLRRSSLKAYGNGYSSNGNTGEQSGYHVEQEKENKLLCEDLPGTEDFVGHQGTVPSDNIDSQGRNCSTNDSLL
Sequence of RecQ-like DNA helicase BLM (Homo sapiens) (P54132 whole entry, looked up): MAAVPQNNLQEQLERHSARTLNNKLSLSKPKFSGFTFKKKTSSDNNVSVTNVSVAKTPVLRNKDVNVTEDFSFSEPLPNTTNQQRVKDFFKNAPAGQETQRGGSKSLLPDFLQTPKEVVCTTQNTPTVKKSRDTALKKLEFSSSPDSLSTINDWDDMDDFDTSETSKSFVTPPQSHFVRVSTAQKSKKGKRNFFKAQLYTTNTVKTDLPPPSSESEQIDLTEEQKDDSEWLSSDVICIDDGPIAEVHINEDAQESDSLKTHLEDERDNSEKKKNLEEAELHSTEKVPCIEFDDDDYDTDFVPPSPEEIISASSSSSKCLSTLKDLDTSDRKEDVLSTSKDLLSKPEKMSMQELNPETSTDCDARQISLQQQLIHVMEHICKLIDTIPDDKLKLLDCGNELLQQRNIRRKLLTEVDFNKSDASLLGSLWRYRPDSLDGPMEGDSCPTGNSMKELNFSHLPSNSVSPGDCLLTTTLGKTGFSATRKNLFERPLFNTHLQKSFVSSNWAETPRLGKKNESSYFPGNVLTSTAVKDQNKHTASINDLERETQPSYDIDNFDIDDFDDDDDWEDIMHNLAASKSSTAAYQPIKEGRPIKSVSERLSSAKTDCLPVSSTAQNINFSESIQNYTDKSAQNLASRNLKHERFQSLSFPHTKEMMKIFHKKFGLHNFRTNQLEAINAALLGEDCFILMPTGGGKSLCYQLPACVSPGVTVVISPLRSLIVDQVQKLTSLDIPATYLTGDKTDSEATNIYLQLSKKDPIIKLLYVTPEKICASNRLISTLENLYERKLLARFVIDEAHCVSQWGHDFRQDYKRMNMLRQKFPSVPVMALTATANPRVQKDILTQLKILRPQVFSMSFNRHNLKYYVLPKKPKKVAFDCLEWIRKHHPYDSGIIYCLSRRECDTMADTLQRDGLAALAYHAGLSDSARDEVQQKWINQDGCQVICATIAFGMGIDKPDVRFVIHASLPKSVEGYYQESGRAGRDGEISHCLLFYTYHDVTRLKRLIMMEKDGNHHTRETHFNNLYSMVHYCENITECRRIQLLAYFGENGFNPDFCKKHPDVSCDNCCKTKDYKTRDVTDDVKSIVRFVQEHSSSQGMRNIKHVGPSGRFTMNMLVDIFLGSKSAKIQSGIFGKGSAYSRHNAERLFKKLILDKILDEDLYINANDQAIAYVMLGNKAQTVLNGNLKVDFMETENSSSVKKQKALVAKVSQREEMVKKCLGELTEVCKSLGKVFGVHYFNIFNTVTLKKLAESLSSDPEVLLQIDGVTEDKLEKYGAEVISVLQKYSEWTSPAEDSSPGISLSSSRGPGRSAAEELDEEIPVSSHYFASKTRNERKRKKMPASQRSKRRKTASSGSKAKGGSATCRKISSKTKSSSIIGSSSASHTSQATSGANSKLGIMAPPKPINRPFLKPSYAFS
Sequence of ATP-dependent DNA helicase Q1 (Homo sapiens) (P46063 whole entry, looked up): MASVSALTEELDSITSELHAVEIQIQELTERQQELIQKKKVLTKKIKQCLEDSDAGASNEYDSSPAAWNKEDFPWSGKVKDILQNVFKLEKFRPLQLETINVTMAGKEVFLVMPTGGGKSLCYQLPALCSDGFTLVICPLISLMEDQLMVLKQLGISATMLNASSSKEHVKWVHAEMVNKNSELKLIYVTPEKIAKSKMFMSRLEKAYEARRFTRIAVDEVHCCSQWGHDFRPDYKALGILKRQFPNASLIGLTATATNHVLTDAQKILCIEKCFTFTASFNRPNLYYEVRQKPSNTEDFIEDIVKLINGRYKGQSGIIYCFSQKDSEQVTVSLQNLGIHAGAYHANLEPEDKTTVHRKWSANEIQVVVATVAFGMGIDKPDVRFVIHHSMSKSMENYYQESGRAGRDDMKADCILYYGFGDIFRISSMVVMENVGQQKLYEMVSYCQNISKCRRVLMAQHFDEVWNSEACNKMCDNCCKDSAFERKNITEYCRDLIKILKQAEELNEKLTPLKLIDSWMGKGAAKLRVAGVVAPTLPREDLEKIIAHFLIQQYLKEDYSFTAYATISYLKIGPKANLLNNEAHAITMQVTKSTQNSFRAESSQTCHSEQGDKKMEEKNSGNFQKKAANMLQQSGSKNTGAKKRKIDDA

As to `Cc1[nH]c2ccc(O)cc2c1CCN`, the Potency result in assay [1], in assay [4], in assay [5], in [6], in assay [7] and in assay [8] was “inactive” each time. The Potency entry in [9], in assay [10], in [11] and in assay [13] was “inactive” throughout. In addition, the compound was classed as inactive in [2], in assay [3] and in assay [12].

On to `CC12NC(Cc3ccccc31)c1ccccc12` (stereo unspecified), for which the Potency entry in [1], in assay [4], in assay [14], in assay [6], in [15] and in assay [7] was “inactive” throughout. Further, the Potency result in assay [8], in assay [9], in assay [10] and in [11] was “inactive” in each case. Moreover, the compound was classed as inactive in assay [2] and in [3].

Turning to `CC(C)CC(NP(=O)(O)O[C@@H]1O[C@@H](C)[C@H](O)[C@@H](O)[C@H]1O)C(=O)NC(Cc1c[nH]c2ccccc12)C(=O)O` (stereo partly specified), the Potency entry in assay [1], in [4], in assay [16], in [7] and in [8] was “inactive” throughout. The result in [2] and in assay [3] was inactive.

With `NC(CCCCCP(=O)(O)O)C(=O)O` (stereo unspecified), the Potency entry in [1], in [4], in assay [5], in assay [6], in assay [15] and in [7] was “inactive” throughout. The Potency result in assay [8], in assay [9], in [10], in assay [11] and in assay [13] was “inactive” throughout. Further, the compound was called inactive in [2], in assay [3] and in assay [17].

Take `CCCN(CCC)C1CCc2cccc(O)c2C1` (stereo unspecified): the Potency entry in assay [1], in assay [4], in assay [5], in [6], in [7] and in assay [8] was “inactive” in each case. Further, the Potency entry in [9], in [10] and in assay [11] was “inactive” in each case. In addition, the compound was called inactive in assay [2], in [3] and in [17].

Take `NCCc1ccc(S(=O)(=O)F)cc1`: the Potency entry in assay [1], in assay [4], in assay [16], in [14], in assay [5] and in assay [6] was “inactive” throughout. Further, the Potency result in [7], in [8], in assay [9], in assay [10], in [11] and in assay [13] was “inactive” in each case. In addition, the compound was called inactive in assay [2], in assay [3], in [17] and in [12].

In the case of `c1ccc2c(c1)[I+]c1ccccc1-2`, the Potency in [1] is 56.2 nM (active); in assay [6], 58.5 nM (active); in assay [7], 251 nM (active); in [8], 6310 nM (active). The result in assay [3], in assay [18] and in assay [12] was inactive. The Potency result in assay [4], in [16], in assay [9], in assay [10] and in [13] was “inactive” in each case.

`CC(C)(C)c1o[nH]c(=O)c1CC(N)C(=O)O` (stereo unspecified): the Potency entry in assay [1], in [4], in [14], in [6], in [15] and in [7] was “inactive” throughout. Further, the Potency result in [8], in assay [9], in assay [10], in [11] and in [13] was “inactive” each time. The compound was called inactive in assay [2], in assay [3], in assay [17] and in assay [12].

Turning to `CO[C@H]1CC=C2CCN3CCC4=C(CC(=O)OC4)[C@]23C1`, the Potency entry in [1], in assay [4], in [14], in assay [6], in assay [15] and in assay [7] was “inactive” in each case. The Potency result in [8], in [9], in assay [10], in assay [11] and in assay [13] was “inactive” throughout. Moreover, the compound was classed as inactive in [2], in [3] and in [17].

With `C[N+](C)(C)CC#CCN1CCCC1=O`, the Potency entry in assay [1], in [4], in assay [16], in assay [14], in assay [5] and in assay [6] was “inactive” in each case. Further, the Potency entry in [15], in assay [7], in assay [8], in assay [9], in assay [10] and in [11] was “inactive” in each case. In addition, the Potency result in [13] was “inactive”. The call in assay [3], in assay [17] and in assay [12] was inactive.

The record behind these values is PubChem BioAssay (NCATS).
